Screening results: PubChem, National Center for Advancing Translational Sciences (NCATS)
Only some compounds are listed: those with a hit (about 3.3% of all), similar ones and a draw of the others.
SARS PLP yeast: inhibitors of SARS-CoV papain-like protease in yeast. S. cerevisiae expressing SARS-CoV PLpro, growth rescue. Potency, µM (top dose mostly 32.9 µM), inactives show top-dose activity, positive = growth rescue, actives largely listed as activators. 330,000 compounds, 0.19% hits. AID 485353; calls by dose curve; further: 0% is about no effect; nearly all actives have a fitted effect of over 55% in size
LmPK inhibitor: inhibitors of Leishmania mexicana pyruvate kinase. 290,000 compounds, 0.37% hits. AID 1721. Q27686. Potency, µM (series often up to 57.5 µM), for the others: top-dose activity change, negative = inhibition, most hits filed as inhibitors. purified LmPK, Kinase-Glo ATP luminescence, 1 h; further: on the % scale 0 is the no-effect control and ±100 the full control effect
Target sequence (Q27686 whole entry, looked up): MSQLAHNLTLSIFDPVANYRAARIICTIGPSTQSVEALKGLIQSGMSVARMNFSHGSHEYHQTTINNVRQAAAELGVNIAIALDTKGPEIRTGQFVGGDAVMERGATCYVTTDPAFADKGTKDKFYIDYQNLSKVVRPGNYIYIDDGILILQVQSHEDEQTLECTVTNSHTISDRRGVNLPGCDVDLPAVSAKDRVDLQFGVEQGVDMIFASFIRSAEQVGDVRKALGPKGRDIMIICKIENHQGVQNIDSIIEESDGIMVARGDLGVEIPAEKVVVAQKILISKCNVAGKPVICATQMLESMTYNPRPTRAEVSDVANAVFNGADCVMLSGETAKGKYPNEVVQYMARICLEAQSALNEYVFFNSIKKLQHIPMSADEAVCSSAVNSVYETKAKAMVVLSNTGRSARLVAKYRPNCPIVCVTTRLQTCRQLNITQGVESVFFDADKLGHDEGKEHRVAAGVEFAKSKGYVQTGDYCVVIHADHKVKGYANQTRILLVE
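qHTS format; LmPK 0.1 nM; substrates PEP 0.5 mM and ADP 0.1 mM. One-hour room-temperature incubation, then coupled luciferase luminescence; 0.5 nM enzyme wells mark activation.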
RE007 growth inh: less growth of the S. pombe RE007 Vpr strain; AID 651644; S. pombe RE007 Vpr strain, BacTiter-Glo ATP luminescence, 24 h; Potency, µM (top dose mostly 92.2 µM), for inactives: at the highest dose activity change, negative = less growth, hits mostly inhibitors; 360,000 compounds, 0.21% hits; active means well fitted falling curve with a large enough effect; inconclusive means small, poorly fitted or top-dose-only effect; inactive means no such curve, though single readings can be large or run the other way; further: on the % scale 0 is the no-effect control and ±100 the full control effect; nearly all actives have a fitted effect of over 50% in size
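Fission yeast RE007 carrying one integrated HIV-1 vpr copy, seeded at OD 0.01 in PMG+AL medium with 23 nL pinned compound. Grown 24 h at 30 degrees; viability read by BacTiter-Glo luminescence after 5 min.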
NS1 function inh: inhibitors of influenza NS1 protein function. Potency, µM (highest dose often 46.1 µM), for inactives: at the highest dose activity, positive = more growth. 270,000 compounds, 0.4% hits. AID 2326; calls by dose curve; further: actives are rising curves; nearly all actives have a fitted effect of over 50% in size
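Growth recovery, yeast-based: influenza A NS1 expressed in S. cerevisiae causes slow growth, and suppressors are detected by OD600. The parent strain without NS1 is used as positive control.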
Tb PYK inh: inhibitors of Trypanosoma brucei pyruvate kinase. 410,000 compounds, 0.12% hits. Potency, µM (highest dose often 76.8 µM), for inactives: top-dose activity, negative = inhibition, actives largely listed as inhibitors. AID 624173. TbPYK enzyme, Kinase-Glo Plus ATP luminescence, 45 min; further: on the % scale 0 is the no-effect control and ±100 the full control effect; nearly all actives have a fitted effect of over 50% in size
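Luminescence from Kinase-Glo Plus, added after a 45-minute room-temperature reaction, served as the end-point read-out. The enzyme and substrate were preincubated with compound before ADP (130 uM final) initiated turnover. Concentration-effect curves came from normalized qHTS data.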
Sm TGR inh: blocks Schistosoma mansoni thioredoxin glutathione reductase; purified TGR, DTNB reduction, TNB absorbance 405 nm; 360,000 compounds, 3% hits; Potency, µM (highest dose often 114 µM), without a hit: at the top dose activity change, negative = inhibition, hits mostly inhibitors; further: on the % scale 0 is the no-effect control and ±100 the full control effect; nearly all actives have a fitted effect of over 60% in size
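First, TGR (20 nM dispensed) and NADPH were mixed with compound. Second, a 15 min room-temperature incubation followed. Third, further NADPH and then DTNB were added to start the reaction. Finally, TNB absorbance was monitored kinetically.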
* = called active by the depositor; ? = inconclusive; nt = no result given; [ ] = another dose, or the depositor's remark. Unless noted, the call rests on the fitted dose curve; in most records, active means well fitted curve in the direction sought with a large enough effect; inconclusive means small, poorly fitted or top-dose-only effect, or another doubt; inactive means no such curve, though single readings can be large; an effect the other way counts as inactive or inconclusive. Potency means the concentration at half of the fitted maximal effect.

SMILES	SARS PLP yeast	LmPK inhibitor	RE007 growth inh	NS1 function inh	Tb PYK inh	Sm TGR inh
COc1cccc(N2CCN(S(=O)(=O)c3cc4c(cc3C)N(C)CCO4)CC2)c1	-24%	0%	-8%	?	-2%	?
CN(C)CCC=C1c2ccccc2C=Cc2ccccc21	nt	nt	-11%	-9%	2%	25µM*
COc1ccc(NC(=O)COC(=O)/C=C/C(=O)OCC(=O)Nc2ccc(OC)c(Cl)c2)cc1Cl	3%	1%	nt	0%	-17%	?
O=C(Nc1ccc(Oc2cccnc2)cc1)C1CCN(Cc2cccc(Cl)c2)CC1	2%	0%	4%	19%	-2%	4%
Cn1c(=O)c2c(nc3n2CC(O)CN3c2ccc(O)cc2)n(C)c1=O (stereo unspecified)	3%	-2%	17%	1%	6%	20µM*
C=CCc1cc(/C=C2/NC(=S)NC2=O)cc(OC)c1O	-4%	0%	8%	7%	-22%	5%
COc1cccc2cc(C(=O)C3=C(O)C(=O)N(c4cc(C)on4)C3c3cccs3)oc12 (stereo unspecified)	-7%	2%	12%	9%	-5%	28µM*
Oc1ccc(COCc2ccccc2)c2cccnc12	-3%	-8%	?	-93%	-8%	35µM*
CCCCCNC(=O)c1ccc(NS(=O)(=O)c2ccc3[nH]c(=O)[nH]c3c2)cc1	?	-2%	-1%	7%	1%	25µM*
O=C1CC(N2CCC(c3nc4ccccc4[nH]3)CC2)C(=O)N1Cc1ccccc1 (stereo unspecified)	nt	0%	?	-35%	-2%	?
COc1ccccc1OCc1nc(C#N)c(NCCCn2ccnc2)o1	-1%	2%	7%	1%	1%	45µM*
Cc1ccc(NS(=O)(=O)c2ccc(-c3cc(C)no3)cc2)c(C)c1	nt	nt	nt	nt	1%	12%
O=S(=O)(c1ccccc1)N1N=C(c2ccc(Br)cc2)CC1c1ccco1 (stereo unspecified)	-2%	-3%	-4%	-8%	?	56µM*
CC[n+]1c(/C=C(\C)SC)sc2ccccc21	-2%	-2%	-16%	8%	-4%	2%
NCCCCC(NC(=O)C1CCCN1C(=O)C1CSSCC(N)C(=O)NC(Cc2ccccc2)C(=O)NC(Cc2ccccc2)C(=O)NC(CCC(N)=O)C(=O)NC(CC(N)=O)C(=O)N1)C(=O)NCC(N)=O (stereo unspecified)	nt	nt	nt	nt	5%	nt
O=C(COC(=O)C1(c2ccc(F)cc2)CCCC1)NCc1ccco1	1%	3%	4%	nt	9%	32µM*
Cc1ccc(-n2nc(C)c3c2OC(N)=C(C#N)C3c2ccc(C)o2)cc1 (stereo unspecified)	-20%	-5%	7%	-2%	-7%	22µM*
Cc1ccc(O)c(C(=O)c2cnn(C(=O)Cc3csc(C)n3)c2)c1	-4%	-1%	25µM*	-156%	-5%	-15%
CCN=C1S/C(=C\c2cn(CC)c3ccccc23)C(=O)N1CC	-16%	-2%	-9%	8%	0%	-14%
O=C1c2ccccc2-c2ccc(N=[N+]([O-])c3ccc4c(c3)C(=O)c3ccccc3-4)cc21	nt	nt	nt	-3%	nt	nt
Cc1ccc(CCNC(=O)c2cn(C)c3ccc(S(=O)(=O)N4CCCCC4)cc3c2=O)cc1	nt	nt	nt	nt	-3%	22µM*
CCOC(=O)C(=CNNc1cccc(Cl)c1)C(=O)OCC	-5%	1%	78%	-75%	-17%	8.9µM*
Cc1ccccc1OCc1n[nH]c(=S)n1-c1cccc(Cl)c1	1%	-21%	-8%	?	?	4%
O=C(Cn1cnc([N+](=O)[O-])n1)NCCO	-1%	-2%	8%	2%	-5%	5%
Nc1cc(N)cc(-c2nc3ccccc3[nH]2)c1	-2%	-1%	-9%	6%	10%	1%
COc1ccc(/C=N/NC(=O)c2nc(-c3ccccc3)cc(-c3ccccc3)n2)cc1OC	-16%	7%	-9%	15%	-1%	4%
O=S(=O)(c1ccc(F)cc1)N(Cc1nc(-c2ccc(Cl)cc2)no1)C1CCCCC1	nt	nt	nt	nt	3%	6%
